In PubChem BioAssay AID1443 (Sanford-Burnham Center for Chemical Genomics, 2008):
In all, about 220,000 compounds went through this assay and about 880 (0.4%) were called active. This is one part of a sample in which actives are shown more often than they occur.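 Rule for the calls: active = cell killing above 50% in the first pass at 4 µM, then a duplicate retest at 5 µM averaging 50% or more; inactive = the rest.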

test: PPC-1 cell viability loss under TRAIL – PPC-1 cells, ATPLite luminescence, uHTS, TRAIL potentiator project, primary screen (AID 1443); conditions: PPC-1 cells + TRAIL, hits give high values; at 4 µM unless noted;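 note: plate controls were cells with TRAIL plus DMSO for no effect and medium-only wells lacking cells for full effect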

Compound | cell killing (% activity)
O=C1CC(=O)N(Cc2ccccc2)C(=O)N1CCCCCCN1C(=O)CC(=O)N(Cc2ccccc2)C1=O | 12.3% (inactive)
Cc1nc2ccc(N3CCN(C)CC3)cc2nc1C | -0.5% (inactive)
COc1cccc(-c2nc3ccc(N4CCN(C)CC4)cc3[nH]2)c1 | 85.4% [at 5 µM] (active)
COc1ccc(C2N3CC(C)(C)CN23)cc1 (stereo not given) | 15.2% (inactive)
CN1CCN(c2cc(N3CCNCC3)ccc2[N+](=O)[O-])CC1 | 3.5% (inactive)
